This is an account of results in the supplement of paper PMC10849652.

The full data set covers some 7,900 targets. This sample favours those with a hit. About 0.6% of all pairs of compound and target were hits. Unmarked numbers belong to inactive results.

UniProt O95613, sequence (O95613 whole entry, looked up): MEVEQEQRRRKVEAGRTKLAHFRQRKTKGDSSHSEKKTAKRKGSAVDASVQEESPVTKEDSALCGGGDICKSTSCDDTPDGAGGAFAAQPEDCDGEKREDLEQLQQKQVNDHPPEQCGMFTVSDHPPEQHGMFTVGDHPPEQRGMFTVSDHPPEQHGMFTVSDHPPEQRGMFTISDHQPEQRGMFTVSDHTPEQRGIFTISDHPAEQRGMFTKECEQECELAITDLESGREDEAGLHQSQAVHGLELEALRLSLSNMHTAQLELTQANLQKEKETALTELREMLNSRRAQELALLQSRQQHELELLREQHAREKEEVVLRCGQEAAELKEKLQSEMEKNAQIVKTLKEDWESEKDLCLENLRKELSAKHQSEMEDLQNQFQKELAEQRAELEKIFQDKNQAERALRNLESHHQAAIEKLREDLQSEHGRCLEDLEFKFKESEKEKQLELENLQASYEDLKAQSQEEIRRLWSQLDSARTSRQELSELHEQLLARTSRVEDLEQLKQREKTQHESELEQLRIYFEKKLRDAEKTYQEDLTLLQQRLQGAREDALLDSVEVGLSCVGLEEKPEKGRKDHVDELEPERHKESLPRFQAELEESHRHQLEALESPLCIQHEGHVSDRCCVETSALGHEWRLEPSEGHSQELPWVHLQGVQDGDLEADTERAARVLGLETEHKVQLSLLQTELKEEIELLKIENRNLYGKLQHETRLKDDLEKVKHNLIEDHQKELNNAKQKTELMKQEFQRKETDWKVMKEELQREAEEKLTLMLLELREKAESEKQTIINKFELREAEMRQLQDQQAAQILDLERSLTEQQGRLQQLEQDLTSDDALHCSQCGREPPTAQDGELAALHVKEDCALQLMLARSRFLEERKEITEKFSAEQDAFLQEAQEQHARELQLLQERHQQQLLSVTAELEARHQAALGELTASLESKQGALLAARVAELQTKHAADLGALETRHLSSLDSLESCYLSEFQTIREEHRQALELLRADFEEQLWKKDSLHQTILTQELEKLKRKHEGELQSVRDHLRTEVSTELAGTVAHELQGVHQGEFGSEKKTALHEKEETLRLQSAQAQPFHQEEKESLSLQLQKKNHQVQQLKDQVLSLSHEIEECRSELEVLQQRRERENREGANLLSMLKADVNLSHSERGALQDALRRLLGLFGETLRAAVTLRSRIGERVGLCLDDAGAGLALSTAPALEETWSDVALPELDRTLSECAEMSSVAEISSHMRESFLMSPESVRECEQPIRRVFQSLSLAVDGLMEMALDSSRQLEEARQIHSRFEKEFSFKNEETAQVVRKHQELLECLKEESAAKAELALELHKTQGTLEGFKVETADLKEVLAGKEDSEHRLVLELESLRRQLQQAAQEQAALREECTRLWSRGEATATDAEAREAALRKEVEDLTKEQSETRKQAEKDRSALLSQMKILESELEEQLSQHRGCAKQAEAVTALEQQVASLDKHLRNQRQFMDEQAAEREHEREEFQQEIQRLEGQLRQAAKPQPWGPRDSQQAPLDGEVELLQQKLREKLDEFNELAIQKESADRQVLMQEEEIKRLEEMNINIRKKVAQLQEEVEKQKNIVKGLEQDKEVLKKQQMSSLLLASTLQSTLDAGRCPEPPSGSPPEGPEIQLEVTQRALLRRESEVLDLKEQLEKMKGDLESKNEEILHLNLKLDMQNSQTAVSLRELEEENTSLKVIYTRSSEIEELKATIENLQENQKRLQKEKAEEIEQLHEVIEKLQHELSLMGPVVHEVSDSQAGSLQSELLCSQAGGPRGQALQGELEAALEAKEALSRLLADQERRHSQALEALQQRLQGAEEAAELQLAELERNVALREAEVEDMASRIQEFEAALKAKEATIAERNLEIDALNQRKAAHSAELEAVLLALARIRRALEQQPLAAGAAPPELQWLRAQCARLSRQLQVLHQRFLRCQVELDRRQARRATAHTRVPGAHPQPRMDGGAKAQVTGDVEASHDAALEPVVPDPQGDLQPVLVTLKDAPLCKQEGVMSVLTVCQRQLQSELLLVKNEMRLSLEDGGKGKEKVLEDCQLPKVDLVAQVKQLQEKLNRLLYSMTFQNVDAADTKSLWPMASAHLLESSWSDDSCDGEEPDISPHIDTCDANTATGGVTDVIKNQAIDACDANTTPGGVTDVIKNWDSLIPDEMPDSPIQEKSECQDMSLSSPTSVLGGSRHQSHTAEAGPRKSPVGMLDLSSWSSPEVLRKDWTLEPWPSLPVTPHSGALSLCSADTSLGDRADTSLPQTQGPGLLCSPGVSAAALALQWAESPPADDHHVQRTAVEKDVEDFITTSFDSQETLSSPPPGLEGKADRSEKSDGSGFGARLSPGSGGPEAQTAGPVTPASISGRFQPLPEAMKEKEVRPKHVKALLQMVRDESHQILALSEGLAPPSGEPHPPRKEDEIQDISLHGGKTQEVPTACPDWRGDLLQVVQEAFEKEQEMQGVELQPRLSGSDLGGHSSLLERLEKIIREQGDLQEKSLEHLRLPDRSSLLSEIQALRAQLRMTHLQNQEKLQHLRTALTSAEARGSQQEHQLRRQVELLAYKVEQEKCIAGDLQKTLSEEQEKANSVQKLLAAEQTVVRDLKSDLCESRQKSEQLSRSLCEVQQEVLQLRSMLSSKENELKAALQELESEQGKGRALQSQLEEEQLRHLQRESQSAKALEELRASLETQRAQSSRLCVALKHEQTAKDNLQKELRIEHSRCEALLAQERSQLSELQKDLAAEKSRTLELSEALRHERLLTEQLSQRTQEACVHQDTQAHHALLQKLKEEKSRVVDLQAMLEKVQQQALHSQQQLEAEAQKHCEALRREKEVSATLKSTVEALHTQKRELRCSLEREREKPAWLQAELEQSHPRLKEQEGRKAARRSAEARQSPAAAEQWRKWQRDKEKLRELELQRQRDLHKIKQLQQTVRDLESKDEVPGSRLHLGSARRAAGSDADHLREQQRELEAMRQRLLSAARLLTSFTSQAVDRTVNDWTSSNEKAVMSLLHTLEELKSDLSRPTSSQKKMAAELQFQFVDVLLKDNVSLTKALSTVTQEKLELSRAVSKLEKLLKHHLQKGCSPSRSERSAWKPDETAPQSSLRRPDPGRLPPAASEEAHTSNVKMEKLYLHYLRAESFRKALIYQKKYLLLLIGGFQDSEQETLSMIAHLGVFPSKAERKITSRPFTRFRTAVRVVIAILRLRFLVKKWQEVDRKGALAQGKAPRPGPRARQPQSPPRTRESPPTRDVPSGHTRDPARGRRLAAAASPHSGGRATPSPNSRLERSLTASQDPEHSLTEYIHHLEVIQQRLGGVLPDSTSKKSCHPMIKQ
UniProt Q05655, sequence (Q05655 whole entry, looked up): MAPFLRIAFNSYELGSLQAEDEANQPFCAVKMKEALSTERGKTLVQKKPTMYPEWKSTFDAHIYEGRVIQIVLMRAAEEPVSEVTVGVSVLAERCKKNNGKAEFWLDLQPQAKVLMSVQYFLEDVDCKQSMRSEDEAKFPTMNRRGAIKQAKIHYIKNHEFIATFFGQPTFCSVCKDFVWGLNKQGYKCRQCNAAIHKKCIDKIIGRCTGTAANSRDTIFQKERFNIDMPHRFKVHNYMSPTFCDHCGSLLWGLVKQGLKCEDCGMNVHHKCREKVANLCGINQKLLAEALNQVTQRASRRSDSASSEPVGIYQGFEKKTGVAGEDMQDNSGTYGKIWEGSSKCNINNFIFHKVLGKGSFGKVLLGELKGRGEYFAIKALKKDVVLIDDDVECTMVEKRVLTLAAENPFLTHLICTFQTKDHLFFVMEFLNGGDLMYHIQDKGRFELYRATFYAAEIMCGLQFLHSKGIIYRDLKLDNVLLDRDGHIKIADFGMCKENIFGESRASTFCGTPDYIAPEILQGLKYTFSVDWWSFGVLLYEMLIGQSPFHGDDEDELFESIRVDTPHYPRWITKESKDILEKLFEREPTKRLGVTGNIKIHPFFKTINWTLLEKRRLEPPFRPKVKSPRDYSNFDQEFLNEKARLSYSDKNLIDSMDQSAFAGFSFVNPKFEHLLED
UniProt Q96PU8, sequence (Q96PU8 whole entry, looked up): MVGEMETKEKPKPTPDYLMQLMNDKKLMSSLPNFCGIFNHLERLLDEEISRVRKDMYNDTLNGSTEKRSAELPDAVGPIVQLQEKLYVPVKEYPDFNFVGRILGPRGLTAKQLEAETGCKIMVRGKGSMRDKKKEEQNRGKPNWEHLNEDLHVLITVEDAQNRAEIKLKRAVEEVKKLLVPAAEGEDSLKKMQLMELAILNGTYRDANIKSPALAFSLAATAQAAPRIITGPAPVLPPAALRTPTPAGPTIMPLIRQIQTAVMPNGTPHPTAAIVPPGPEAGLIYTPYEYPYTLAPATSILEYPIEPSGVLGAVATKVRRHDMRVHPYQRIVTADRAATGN
UniProt Q15365, sequence (Q15365 whole entry, looked up): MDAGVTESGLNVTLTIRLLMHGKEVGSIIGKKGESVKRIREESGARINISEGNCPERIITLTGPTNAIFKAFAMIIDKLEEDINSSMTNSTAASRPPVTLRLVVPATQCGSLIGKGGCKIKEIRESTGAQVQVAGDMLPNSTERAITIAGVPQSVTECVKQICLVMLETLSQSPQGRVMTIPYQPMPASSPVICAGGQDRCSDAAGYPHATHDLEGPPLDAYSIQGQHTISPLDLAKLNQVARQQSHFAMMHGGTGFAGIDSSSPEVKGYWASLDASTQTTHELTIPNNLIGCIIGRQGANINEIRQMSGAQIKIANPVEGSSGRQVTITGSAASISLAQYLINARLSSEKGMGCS
UniProt P28072, sequence (P28072 whole entry, looked up): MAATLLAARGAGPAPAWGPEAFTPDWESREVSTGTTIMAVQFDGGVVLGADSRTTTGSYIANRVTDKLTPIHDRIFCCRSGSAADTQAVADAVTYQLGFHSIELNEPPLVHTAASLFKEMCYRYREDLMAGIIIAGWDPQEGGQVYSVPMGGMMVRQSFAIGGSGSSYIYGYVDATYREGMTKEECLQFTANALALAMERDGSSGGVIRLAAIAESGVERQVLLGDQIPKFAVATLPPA
UniProt Q15121, sequence (Q15121 whole entry, looked up): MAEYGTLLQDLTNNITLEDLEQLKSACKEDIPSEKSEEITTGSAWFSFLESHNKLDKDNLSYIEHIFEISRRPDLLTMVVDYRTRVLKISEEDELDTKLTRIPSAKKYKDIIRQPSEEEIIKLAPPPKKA

Compound in the assay: CC(C)C1=C2N=C(C=C(N2N=C1)NCC3=CC=CC=C3)NCCCCCCN
Put plainly: log2 fold change, soluble protein after heating vs DMSO (PISA); higher = thermal stabilisation; K562 cells, 10 uM, 30 min; active = over 0.2 and 3.5 SD of the protein, either way, in both replicates (recomputed). The method, boiled down: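 K562 cells at 2×10^6 cells/mL were exposed to 10 μM compound for 30 min, then aliquots were heated for 3 min across 48°C-58°C, pooled, and extracted in PBS containing 0.5% NP-40 at 4°C. The supernatant after 21,000xg for 90 min was taken as soluble protein and measured by TMTpro 16plex LC-MS/MS with channel sums equalised. Thermal stability is reported relative to control samples, with values from duplicates. Fold changes are given on a log2 scale.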
For the target PSMC2 (UniProt P35998), the log2 fold change was 0.053.
Regarding PSMB6 (UniProt P28072), the log2 fold change was 0.129.
As for PRKD2 isoform 3 (UniProt Q9BZL6), the figure is -0.216; as for QKI (UniProt Q96PU8), -0.221; as for PKN1 isoform 2 (UniProt Q16512), -0.038.
As for PRPF38B (UniProt Q5VTL8), the figure is -0.06; as for PTPN12 (UniProt Q05209), -0.101; as for PDCD6 (UniProt O75340), -0.156.
Take PPOX (UniProt P50336): the log2 fold change was -0.217.
As for POP1 (UniProt Q99575), the figure is 0.013; as for PIKFYVE (UniProt Q9Y2I7), -0.256.
As for PPP1R35 (UniProt Q8TAP8), the figure is -0.049.
Next, PSMB4 (UniProt P28070): 0.065; PLIN2 (UniProt Q99541): -1.11 (active); PCNT (UniProt O95613): 0.053.
For PSMD13 (UniProt Q9UNM6), the log2 fold change was 0.009.
Next, PEA15 isoform 2 (UniProt Q15121): -0.045.
As for PARG (UniProt Q86W56), the figure is -0.203; as for PDLIM7 (UniProt Q9NR12), 0.024; as for PEX13 (UniProt Q92968), -0.201.
Regarding PRKCD (UniProt Q05655), the log2 fold change is -0.004.
Next, PSMC5 (UniProt P62195): 0.009.
As for PCBP1 (UniProt Q15365), the figure is -0.118.
